Screens deposited in PubChem BioAssay by National Center for Advancing Translational Sciences (NCATS).
JMJD2A Tudor: blocks the human JMJD2A Tudor domain; AlphaScreen JMJD2A-Tudor / H3K4me3 peptide binding; Potency, µM (series often up to 114 µM), inactives show at the highest dose activity change, negative = inhibition, most hits filed as inhibitors; 4.4% of 390,000 active; O75164; AID 504339; note: % is set by controls: 0 for no effect and ±100 for the full control effect; nearly all actives have a fitted effect of over 50% in size
HP1b binding inh: inhibitors of HP1-beta chromodomain binding to methylated histone tails | AlphaScreen HP1-beta / biotin-H3K9me3 peptide binding | 0.56% of 390,000 active | AID 540317 | Potency, µM (series often up to 114 µM), without a hit: top-dose activity change, negative = inhibition, hits mostly inhibitors; note: nearly all actives have a fitted effect of over 70% in size
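AlphaScreen: HP1-beta (50 nM) preformed 30 min with biotin-H3(1-18)K9me3 peptide (50 nM) in PBS pH 7.4, 0.01% Tween-20. Compound added for 30 min at RT, then streptavidin donor/nickel chelate acceptor beads (10 ug/mL) for 30 min.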
G9a block: blocks human histone lysine methyltransferase G9a; 8.8% of 350,000 active; G9a H3K9 monomethylation, AlphaScreen, 2 h; AID 504332; Potency, µM (series often up to 102 µM), inactives show top-dose activity, negative = inhibition, hits mostly inhibitors; note: % is set by controls: 0 for no effect and ±100 for the full control effect; nearly all actives have a fitted effect of over 75% in size
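Methyltransferase reactions run at room temperature for 2 h (20 nM enzyme, 500 nM biotin-H3K9 peptide, 20 uM SAM) after a 15 min compound preincubation; product detected by AlphaScreen beads and anti-H3K9me1 antibody.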
Sfp inh: Sfp phosphopantetheinyl transferase inhibition. Biochemical Sfp PPTase activity, qHTS. Potency, µM, for inactives: largest response in the series, negative = inhibition, most hits filed as inhibitors. 3.5% of 310,000 active;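 note: the enzyme is Sfp with the accession as filed and its product quenches rhodamine fluorescence; 0% = enzyme reaction without inhibitor and -100% = no enzyme wells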
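Compounds were incubated with enzyme (final 15 nM) for 15 min at room temperature before substrate addition started the reaction. Fluorescence at 525 nm excitation, 598 nm emission was recorded immediately and after 30 minutes.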
L3MBTL1 block: blocks human L3MBTL1; Potency, µM (series often up to 57.1 µM), for inactives: top-dose activity, negative = inhibition, actives largely listed as inhibitors; Q9Y468; 0.66% of 230,000 active; AlphaScreen L3MBTL1–H3K9me1 peptide binding; note: % is set by controls: 0 for no effect and ±100 for the full control effect; nearly all actives have a fitted effect of over 60% in size
Target sequence (Q9Y468 whole entry, looked up): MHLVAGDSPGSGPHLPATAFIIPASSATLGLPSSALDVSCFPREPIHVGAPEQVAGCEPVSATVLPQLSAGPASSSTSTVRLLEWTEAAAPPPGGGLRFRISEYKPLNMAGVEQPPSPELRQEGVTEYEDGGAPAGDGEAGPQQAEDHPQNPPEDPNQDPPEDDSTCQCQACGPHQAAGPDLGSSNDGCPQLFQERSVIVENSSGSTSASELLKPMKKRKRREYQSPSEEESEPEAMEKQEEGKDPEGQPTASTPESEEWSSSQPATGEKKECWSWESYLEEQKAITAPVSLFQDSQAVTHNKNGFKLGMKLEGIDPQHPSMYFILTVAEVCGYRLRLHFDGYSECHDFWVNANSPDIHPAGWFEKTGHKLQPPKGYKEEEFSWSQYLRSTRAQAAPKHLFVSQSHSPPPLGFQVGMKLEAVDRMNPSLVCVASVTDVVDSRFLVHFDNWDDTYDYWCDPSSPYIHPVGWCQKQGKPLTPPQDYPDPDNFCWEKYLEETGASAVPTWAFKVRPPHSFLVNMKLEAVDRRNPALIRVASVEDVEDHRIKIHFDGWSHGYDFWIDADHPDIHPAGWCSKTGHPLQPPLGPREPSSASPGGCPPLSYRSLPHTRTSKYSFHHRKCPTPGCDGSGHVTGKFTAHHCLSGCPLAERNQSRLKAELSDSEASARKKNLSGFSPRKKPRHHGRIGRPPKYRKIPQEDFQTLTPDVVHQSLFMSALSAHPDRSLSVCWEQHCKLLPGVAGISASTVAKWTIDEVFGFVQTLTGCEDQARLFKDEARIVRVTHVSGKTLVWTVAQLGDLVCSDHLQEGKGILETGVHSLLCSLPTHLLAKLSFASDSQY
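AlphaScreen proximity signal between nickel-chelate acceptor and streptavidin donor beads (final 10 ug/mL) reports binding of 50 nM L3MBTL1 to 75 nM biotin-H3 K9me1 peptide; complex incubated with compounds 30 min at room temperature; cefsulodin titration as control.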
BAZ2B inh: BAZ2B (human) inhibition; AlphaScreen BAZ2B-H3K14Ac peptide displacement; Potency, µM (titrated, usually from 114 µM), for inactives: top-dose activity change, negative = inhibition, most hits filed as inhibitors; Q9UIF8; AID 504333; 4.4% of 360,000 active; note: % is set by controls: 0 for no effect and ±100 for the full control effect; nearly all actives have a fitted effect of over 60% in size
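Complex of BAZ2B and biotin-H3K14Ac (50 nM apiece) forms over 30 min at RT, then faces library compounds up to 110 uM for another 30 min; AlphaScreen beads added, 20 min dark incubation, luminescence read.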
* = called active by the depositor; ? = inconclusive; . = no result shown; [ ] = dose if it differs, or a comment. In the library only some 12% were active in any assay of this set; here they are far more common. Calls come from the whole dose curve; as a rule, active = well fitted curve in the direction sought with a large enough effect; inconclusive = small, poorly fitted or top-dose-only effect, or another doubt; inactive = no such curve, though single readings can be large; an effect the other way counts as inactive or inconclusive. Potency is the fitted concentration of half-maximal effect.

SMILES	JMJD2A Tudor	HP1b binding inh	G9a block	Sfp inh	L3MBTL1 block	BAZ2B inh
Oc1ccc(CN2CCN(Cc3ccccc3)CC2)c2cccnc12	39.8µM*	?	2.9%[59 µM]	19.0%	-2.2%	-0.8%
O=C1NC2CCCCC2C(=O)N1OS(=O)(=O)c1ccccc1 (stereo not given)	?	50.1µM*	.	.	.	.
CCOc1ccc(CN(C)C(=O)CNC(=O)C2CCCCC2)cc1	-13.0%	23.3%	1.8%	5.4%	.	-34.6%
CC1CCN(C(=O)c2ccc(CSc3nc4ccncc4n3Cc3ccc(F)cc3)cc2)CC1	-20.4%	18.7%	79.4µM*	-2.9%	-1.0%	-7.7%
O=S(=O)(c1ccccc1)N1CC=C(c2ccccc2)CC1	2.7%	58.5%	-3.5%	-4.3%	6.8%	-1.0%
CC(C)(C)CC(C)(C)c1ccc(O)c(-n2nc3ccccc3n2)c1	.	.	7.4%[12.7 µM]	11.4%	.	.
Cc1sc2c(c1C)c(=O)n(-c1cccc(C(F)(F)F)c1)c(=O)n2Cc1ccc(F)cc1	-7.5%	17.6%	-20.2%[59 µM]	.	.	-2.4%
C=CCNC(=S)/C(=C(\[O-])c1ccc(Cl)cc1)[n+]1ccccc1	-13.1%	30.4%	.	8.91µM*	49.7%	-16.7%
O=C(Nc1nc(-c2ccco2)c(-c2ccco2)s1)C1CC(=O)N(c2ccc3c(c2)OCCO3)C1 (stereo not given)	25.1µM*	-86.9%	?	10µM*	?	11.2µM*
COc1ccc(-c2cc3nc(C)c(CCC(=O)N4CCN(c5ccc(F)cc5)CC4)c(C)n3n2)c(OC)c1	-26.9%	27.7%	?	.	.	-15.9%
O=C(CCCCC(=O)NCc1cccs1)NCc1cccs1	2.8%	34.5%	-2.3%	12.4%	3.4%	-4.1%
CCc1n[nH]c(=S)n1/N=C/c1cccc2ccccc12	?	31.8%	1.58µM*	-16.7%	-0.9%	-18.1%
CCOC(=O)c1ccc(-c2ccc(/C=N/NC(=O)CN(c3ccccc3Cl)S(C)(=O)=O)o2)cc1	-13.7%	6.2%[57 µM]	12.0%[59 µM]	-11.9%	-4.0%	?
COc1ccc(C2C(=O)N(C3CCCCC3)CC(=O)N2CCc2ccc(C)cc2)cc1OC (stereo not given)	-34.9%	32.3%	-18.0%[59 µM]	.	.	-12.9%
O=c1[nH]c(=O)c2nc3c4ccccc4c4ccccc4c3nc2[nH]1	-32.3%[11.4 µM]	-7.5%	39.8µM*	?	9.0%	56.2µM*
COc1ccc(C2C(C(=O)OCC(=O)N3CCCCC3)CCC(=O)N2c2ccc(OC)cc2)cc1 (stereo not given)	2.3%	18.5%	44.7µM*	6.4%	-1.6%	-11.1%
CC1CN(C(=O)CCC(=O)NCc2cccs2)c2ccccc2O1 (stereo not given)	-19.5%	15.5%	-3.3%[59 µM]	.	.	-2.8%
Nc1nccs1	.	.	3.7%[2.33 µM]	-7.2%	.	.
O=C(CC(=O)NC1CCCCC1)N/N=C/c1ccccc1[N+](=O)[O-]	2.1%	20.7%	44.7µM*	21.8%	.	4.0%
Cc1ccccc1N1CC(=O)N(c2ccccc2C)CC1=O	1.3%	37.1%	10.0%	17.3%	.	6.2%
NNC(=O)C1CCCN1S(=O)(=O)c1ccc(Cl)cc1 (stereo not given)	-10.5%[57.1 µM]	17.8%	18.7%	8.1%	6.5%	-22.7%
CN(C)c1ccc(C2C3C(=O)NC(=O)C3ON2c2ccc(Cl)cc2)cc1 (stereo not given)	56.2µM*	-17.4%	?	-9.9%	?	50.1µM*
C=CCn1c(N)c(C(=O)NCc2cccnc2)sc1=S	23.0%	-2.0%	?	-20.1%	.	-27.5%
O=C(COc1ccc(Br)cc1Cl)Nc1ncn[nH]1	-17.5%	42.7%	-22.2%[59 µM]	.	.	-34.3%
CSc1ccc(C(c2c(C(=O)O)[nH]c3ccccc23)c2c(C(=O)O)[nH]c3ccccc23)cc1	-19.3%	15.0%	20.6%[0.501 µM]	25.3%	0.2%[2.29 µM]	50.1µM*
SMILES	JMJD2A Tudor	HP1b binding inh	G9a block	Sfp inh	L3MBTL1 block	BAZ2B inh
O=c1cc(CSc2ccc(Cl)cc2)nc(-c2ccccc2)[nH]1	-15.9%	8.9%[57 µM]	3.8%	18.8%	17.9%	-1.9%
Cc1cc2c(s1)c1cnn(Cc3ccccc3Br)c(=O)c1n2C	-19.9%	.	.	.	.	.
COc1cc(/C=N/NC(=O)c2cc(O)cc(O)c2)ccc1OC(=O)c1ccccc1	22.4µM*	28.2µM*	8.91µM*	-12.0%	.	11.2µM*
CC1=NN(c2cccc(C(=O)O)c2)C(=O)/C1=C\C=C\c1ccco1	8.91µM*	12.6µM*	7.94µM*	-22.6%	3.16µM*	10µM*
CC(NS(=O)(=O)c1ccccc1)C1COc2ccccc2O1 (stereo not given)	7.8%	38.9%	5.8%[59 µM]	12.8%	.	-3.3%
O=C(c1ccccc1)N1CCN(c2ccccc2)CC1	-5.5%	11.5%[57 µM]	.	.	.	.
CCNC(=S)N(Cc1cc2cc(C)ccc2[nH]c1=O)C1CCCC1	-22.2%	13.7%	?	56.2µM*	-18.1%	?
Cc1n[nH]c(=O)c2c(NC(=O)CSc3ncccn3)oc(C)c12	-11.7%	32.5%	50.1µM*	.	20.8%	0.1%
COc1cc2c(C(=O)N3CCN(c4cccc(C)c4)C(C)C3)cn(CC(C)C)c(=O)c2cc1OC (stereo not given)	-29.0%	4.6%	-41.3%[59 µM]	.	.	?
COC(=O)c1ccc2nc(NC(=O)CSCC(=O)OCC(=O)c3ccccc3)sc2c1	?	29.8%	7.94µM*	-13.6%	0.8%	-8.5%
COc1cccc2c1C(=O)c1c(O)c3c(c(O)c1C2=O)C[C@](O)(C(C)=O)C[C@H]3O[C@@H]1C[C@@H](N)[C@@H](O)[C@@H](C)O1	?	-11.5%	?	.	-8.7%	44.7µM*
COC(=O)c1ccccc1NC(=O)c1ccccc1SC	26.3%	40.2%	8.91µM*	?	51.6%	61.9%
CC(C)Nc1nc(NC(C)C)nc(N(C)N)n1	35.5µM*	29.8%	52.0%[59 µM]	12.7%	.	3.16µM*
COc1ccc(C(=S)N2CCOCC2)cc1OC(=O)c1ccccc1	-35.2%	?	10µM*	56.2µM*	.	-38.2%
CC1(C)CC(=O)C(CC2C(=O)CC(C)(C)CC2=O)C(=O)C1	-8.7%	28.4%	22.4µM*	-13.8%	3.7%	-3.2%
COc1cc2cc(C(c3nnnn3C3CCCC3)N3CCCCCC3)c(=O)[nH]c2cc1OC (stereo not given)	-14.1%	19.9%	12.6µM*	3.1%	-5.8%	5.7%
CC(=O)C1=C(O)C(=O)N(Cc2cccnc2)C1c1ccccc1 (stereo not given)	-7.2%	41.0%	?	-8.2%	23.2%[11.4 µM]	1.3%
CCOC(=O)c1c(NC(=O)c2cccs2)sc(C)c1CC	78.6%	182.6%	229.6%	-11.8%	79.8%	222.0%
Cc1ccc(CNC(=O)c2ccc3c(c2)NC(=O)C(CS(=O)(=O)Cc2cccc(F)c2)N3)cc1 (stereo not given)	89.1µM*	40.1%	6.31µM*	.	.	-0.6%[57.1 µM]
O=C(/C=C1\C(=O)Nc2ccccc21)/C=C1\C(=O)Nc2ccccc21	?	-1.1%	7.08µM*	1.41µM*	-14.0%	44.7µM*
c1ccc2c(NCC3CCCO3)nc(N3CCOCC3)nc2c1 (stereo not given)	-13.3%	25.2%	0.2%	20.5%	1.6%	-27.4%
